± gives the standard deviation of the averaged measurements.
Assays:
[1] = tested on: Drosophila ezoana antennal basiconic sensillum ab4; test: odor-evoked OSN spike response (post minus pre-stimulus); higher = stronger neuronal excitation; conditions: odor dilution: 10^-4
Method in brief: (§1)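 Single sensillum recordings were made with a tungsten electrode at the base of antennal basiconic sensilla of restrained adult flies, with up to 3 sensilla per fly. Filter paper loaded with 10 µl of odorant at 10^−4 in mineral oil or DMSO was delivered as a 500 ms air pulse into a charcoal-filtered, humidified 1.5 l min^−1 air stream. The response is the change in spike frequency between 1-second pre- and post-stimulus windows (Auto Spike software), averaged over replicate sensilla.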

[2] = tested on: Drosophila virilis antennal basiconic sensillum AB11; test: as above; conditions: odor dilution: 10^-4
Method in brief: as §1

| SMILES | odor-evoked OSN spike response [1] | odor-evoked OSN spike response [2] |
| --- | --- | --- |
| C[C@H]1CCC[C@@]2(C)CCCC[C@]12O [geosmin] | 119 ± 39 spikes/s |  |
| CC(C)OC(=O)c1ccccc1 [isopropyl benzoate] |  | 54 ± 12 spikes/s |
| CCOC(=O)c1ccccc1 [ethyl benzoate] |  | 23.1 ± 7.8 spikes/s |

— the supplement of paper PMC10477191
